In PubChem BioAssay (NCATS) one finds Potency data, which are given here for 8 compounds.

Results filed as inconclusive are left out. Active and inactive are the calls of the source. The call rests on the fitted dose curve; in most records, active means well fitted curve in the direction sought with a large enough effect; inconclusive means small, poorly fitted or top-dose-only effect, or another doubt; inactive means no such curve, though single readings can be large; an effect the other way counts as inactive or inconclusive.

A short description of assay [1]: Quantitative High-Throughput drug screen in 47 multiple myeloma cell lines against the NCATS MIPE library collection: AMO1_DSMZ cell viability assay (AID 1918927; further: nearly all actives have a fitted effect of over 30% in size). The essentials: (§1)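 Relative luminescence from CellTiter-Glo served as the viability signal, referenced to DMSO-treated (100%) and cell-free medium (0%) controls. Treatment lasted 48 hours at 37C with 500 cells per well.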

Assay [2] can be described thus: Quantitative High-Throughput drug screen in 47 multiple myeloma cell lines against the NCATS MIPE library collection: ARP1_JJKsccF8 cell viability assay (AID 1918928; further: nearly all actives have a fitted effect of over 40% in size). The essentials: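 Myeloma cells at 500 per well in 1536-well format treated with MIPE 4.0 library by pin transfer for 48 h at 37C, 5% CO2. Viability from ATP luminescence (CellTiter-Glo), normalized to DMSO (100%) and media-only (0%) wells.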

Assay [3] is described as follows: Quantitative High-Throughput drug screen in 47 multiple myeloma cell lines against the NCATS MIPE library collection: ARD_JJKsccE7 cell viability assay (AID 1918929). In a few lines: as §1
Assay [4] is described as follows: Quantitative High-Throughput drug screen in 47 multiple myeloma cell lines against the NCATS MIPE library collection: Karpas620_DSMZ cell viability assay (AID 1918959). Further: nearly all actives have a fitted effect of over 30% in size. In a few lines: (§2)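 Luminescent ATP measurement with CellTiter-Glo gives viability, scaled between DMSO-only wells (100%) and media-only wells (0%). Cells, 500 per well, faced library compounds for 48 hours at 37C.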

A short description of assay [5]: Quantitative High-Throughput drug screen in 47 multiple myeloma cell lines against the NCATS MIPE library collection: JIM3_ECACC cell viability assay (AID 1918963; further: nearly all actives have a fitted effect of over 35% in size). In a few lines: as §2
A short description of assay [6]: Quantitative High-Throughput drug screen in 47 multiple myeloma cell lines against the NCATS MIPE library collection: INA6_PLB cell viability assay (AID 1918965; further: nearly all actives have a fitted effect of over 55% in size). In a few lines: (§3)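 Steps: seed 500 cells per well; pin-transfer MIPE 4.0 library; incubate 48 h at 37C, 5% CO2, humidified; add CellTiter-Glo, 5 min room temperature; read luminescence.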
A short description of assay [7]: Quantitative High-Throughput drug screen in 47 multiple myeloma cell lines against the NCATS MIPE library collection: JJN3_DSMZ cell viability assay (AID 1918966; further: nearly all actives have a fitted effect of over 50% in size). The essentials:
as §1

A short description of assay [8]: Quantitative High-Throughput drug screen in 47 multiple myeloma cell lines against the NCATS MIPE library collection: H1112_PLB cell viability assay (AID 1918967; further: nearly all actives have a fitted effect of over 30% in size). In a few lines:
as §1

Assay [9] in a line: Quantitative High-Throughput drug screen in 47 multiple myeloma cell lines against the NCATS MIPE library collection: KMS20_JCRB cell viability assay (AID 1918973). Further: nearly all actives have a fitted effect of over 45% in size. The essentials: as §1
A short description of assay [10]: Quantitative High-Throughput drug screen in 47 multiple myeloma cell lines against the NCATS MIPE library collection: KMS26_JCRB cell viability assay (AID 1918975). Further: nearly all actives have a fitted effect of over 45% in size. The essentials: as §3
Assay [11] can be described thus: Quantitative High-Throughput drug screen in 47 multiple myeloma cell lines against the NCATS MIPE library collection: NCIH929_DSMZ cell viability assay (AID 1918978). Further: nearly all actives have a fitted effect of over 35% in size. The essentials:
(§4)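 Inhibition of viability over 48 h was scored by ATP content (CellTiter-Glo) in 500-cell wells. Zero and full viability were defined by media-only and DMSO-only wells.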

Assay [12] is described as follows: Quantitative High-Throughput drug screen in 47 multiple myeloma cell lines against the NCATS MIPE library collection: MM1R_ATCC cell viability assay (AID 1918981). Further: nearly all actives have a fitted effect of over 35% in size. In a few lines:
as §4

A short description of assay [13]: Quantitative High-Throughput drug screen in 47 multiple myeloma cell lines against the NCATS MIPE library collection: KMS28PE_JCRB cell viability assay (AID 1918983). Further: nearly all actives have a fitted effect of over 35% in size. In a few lines: as §4
A short description of assay [14]: Quantitative High-Throughput drug screen in 47 multiple myeloma cell lines against the NCATS MIPE library collection: JIM1_ECACC cell viability assay (AID 1918964). The essentials: as §1
Assay [15] can be described thus: Quantitative High-Throughput drug screen in 47 multiple myeloma cell lines against the NCATS MIPE library collection: Karpas25_ECACC cell viability assay (AID 1918968; further: nearly all actives have a fitted effect of over 35% in size). In a few lines:
as §1

A short description of assay [16]: Quantitative High-Throughput drug screen in 47 multiple myeloma cell lines against the NCATS MIPE library collection: MMM1_PLB cell viability assay (AID 1918976). Further: nearly all actives have a fitted effect of over 35% in size. To be noted: MMM1 myeloma cells viability, CellTiter-Glo, 48 h. The essentials: as §4
Assay [17] can be described thus: Quantitative High-Throughput drug screen in 47 multiple myeloma cell lines against the NCATS MIPE library collection: MOLP8_DSMZ cell viability assay (AID 1918977). Further: nearly all actives have a fitted effect of over 45% in size. The essentials:
as §4

Assay [18] in a line: Quantitative High-Throughput drug screen in 47 multiple myeloma cell lines against the NCATS MIPE library collection: MM1S_ATCC cell viability assay (AID 1918980). Further: nearly all actives have a fitted effect of over 45% in size. The essentials:
as §4

The nature of assay [19]: Quantitative High-Throughput drug screen in 47 multiple myeloma cell lines against the NCATS MIPE library collection: LP1_DSMZ cell viability assay (AID 1918982). Further: nearly all actives have a fitted effect of over 35% in size. The essentials: as §4
Potency means the concentration at half of the fitted maximal effect.

As for `CN(C)CCN(C)CCc1ccc(Cl)c(Cl)c1`, in assay [1], the Potency was 20900 nM (active). For the same compound, the Potency result in assay [2], in assay [3], in [4], in [5], in assay [6] and in assay [7] was “inactive” in each case. Besides, the Potency result in [8], in assay [9], in assay [10], in assay [11], in assay [12] and in assay [13] was “inactive” throughout.

`N[C@@H](Cc1ccc(N(CCCl)CCCl)cc1)C(=O)O`: the Potency in [1] was 18700 nM (active); in assay [2] it was 16600 nM (active); in assay [3] it was 18700 nM (active); in assay [4], 10500 nM (active); in assay [5] it was 16600 nM (active); in [14], 10500 nM (active). Besides, the Potency in [6] is 1320 nM (active); in assay [7] it was 11800 nM (active); in assay [8], 6620 nM (active); in assay [15], 13200 nM (active); in [10] it was 23500 nM (active); in assay [16], 4690 nM (active). The Potency in [17] is 5900 nM (active); in [11], 3320 nM (active); in assay [18], 13200 nM (active); in [12], 2640 nM (active); in assay [19] it was 16600 nM (active); in assay [13], 16600 nM (active).

`CC(C)CC(N(C)C)C1(c2ccc(Cl)cc2)CCC1` (centres undefined): the Potency entry in [1], in assay [2], in assay [3], in assay [4], in assay [5] and in assay [14] was “inactive” in each case. For the same compound, the Potency entry in assay [7], in assay [10], in assay [17], in [11] and in assay [19] was “inactive” throughout. In addition, the Potency in [8] and in assay [18] was 5260 nM (active) each time.

Regarding `Cn1c(CCCC(=O)O)nc2cc(N(CCCl)CCCl)ccc21`, the Potency entry in assay [3], in [4] and in assay [5] was “inactive” each time. For the same compound, the Potency was 18700 nM (active) in assay [6]; 5900 nM (active) in [10]; 10500 nM (active) in assay [16]; 3320 nM (active) in assay [17]; 13200 nM (active) in assay [11]; 23500 nM (active) in [18]. In addition, the Potency in assay [12] is 18700 nM (active); in assay [13], 7430 nM (active).

Turning to `NCC1(CC(=O)O)CCCCC1`, the Potency entry in [1], in [2], in assay [3], in [4], in [5] and in [6] was “inactive” in each case. Moreover, the Potency entry in assay [7], in assay [8], in assay [15], in assay [11], in [18] and in assay [19] was “inactive” throughout. In [13], the Potency result is “inactive”.

For `C[C@@H]1O[C@@H](O[C@H]2C[C@@H](O)[C@]3(CO)[C@H]4[C@H](O)C[C@]5(C)[C@@H](C6=CC(=O)OC6)CC[C@]5(O)[C@@H]4CC[C@]3(O)C2)[C@H](O)[C@H](O)[C@H]1O`, the Potency was 9.3 nM (active) in [1]; 41.8 nM (active) in assay [2]; 14.8 nM (active) in assay [3]; 37.2 nM (active) in assay [4]; 41.8 nM (active) in assay [5]; 13.2 nM (active) in [14]. The Potency in assay [6] is 23.5 nM (active); in assay [7], 105 nM (active); in [8] it was 83.3 nM (active); in [15], 37.2 nM (active); in assay [9], 23.5 nM (active); in assay [10], 105 nM (active). For the same compound, the Potency is 59 nM (active) in assay [11]; 59 nM (active) in assay [18]; 52.6 nM (active) in assay [12]; 16.6 nM (active) in assay [19]; 20.9 nM (active) in assay [13].

In the case of `C[C@@H]1[C@@H](CC(C[C@H]2O[C@@H]3O[C@]4(C)CC[C@@H]5[C@H](C)CC[C@@H]([C@H]2C)[C@@]35OO4)C[S+](=O)([O-])c2ccc(COC(=O)N(C)C)cc2)O[C@@H]2O[C@]3(C)CC[C@H]4[C@H](C)CC[C@@H]1[C@@]24OO3` (some centres undefined), the Potency is 118 nM (active) in [1]; 93.5 nM (active) in assay [2]; 118 nM (active) in assay [3]; 41.8 nM (active) in assay [4]; 264 nM (active) in assay [5]; 66.2 nM (active) in assay [14]. Also, the Potency in [6] was 235 nM (active); in [7], 148 nM (active); in [8], 209 nM (active); in assay [15], 118 nM (active); in assay [9] it was 264 nM (active); in assay [10], 296 nM (active). Besides, the Potency in assay [16] was 148 nM (active); in assay [17] it was 187 nM (active); in assay [11] it was 83.3 nM (active); in assay [18], 526 nM (active); in assay [12], 332 nM (active); in assay [13], 209 nM (active).

`COc1ccc(C(CN(C)C)C2(O)CCCCC2)cc1` (centres undefined): the Potency result in assay [2], in assay [3], in [4], in assay [5], in [14] and in assay [15] was “inactive” throughout. Also, the Potency entry in assay [10], in assay [17], in assay [11], in [12] and in assay [19] was “inactive” in each case.
